Source: PubChem (National Center for Advancing Translational Sciences (NCATS))
Compounds with a hit are over-represented: about 1.7% of the library has one in this group of screens.
PTHR1 ag: PTHR1 (human) receptor agonism | Q03431 | HEK293 GP2 PTHR1 cells, GloSensor cAMP luminescence, 1 h | Potency, µM (doses to about 115 µM), hits mostly activators | 410,000 tested, 0.075% active | AID 743266; note: nearly all actives have a fitted effect of over 55% in size
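HEK-293-derived GP2 cells expressing PTHR1 and a GloSensor cAMP reporter, 3,000/well, plated overnight, given luciferin plus IBMX (each 0.5 mM as added) for 1 h at 37 °C, then compound for 1 h at 37 °C. Luminescence was read after 15 min at room temperature.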
GLP-1R agonist: agonists of human GLP-1 receptor | HEK293 GLP-1R CRE-luciferase, luminescence, 4-6 h; cells express a hypersensitive GLP-1R form | AID 624172 | Potency, µM (doses to about 45.6 µM), actives largely listed as activators | 380,000 tested, 0.007% active
Target sequence (P43220 whole entry, looked up): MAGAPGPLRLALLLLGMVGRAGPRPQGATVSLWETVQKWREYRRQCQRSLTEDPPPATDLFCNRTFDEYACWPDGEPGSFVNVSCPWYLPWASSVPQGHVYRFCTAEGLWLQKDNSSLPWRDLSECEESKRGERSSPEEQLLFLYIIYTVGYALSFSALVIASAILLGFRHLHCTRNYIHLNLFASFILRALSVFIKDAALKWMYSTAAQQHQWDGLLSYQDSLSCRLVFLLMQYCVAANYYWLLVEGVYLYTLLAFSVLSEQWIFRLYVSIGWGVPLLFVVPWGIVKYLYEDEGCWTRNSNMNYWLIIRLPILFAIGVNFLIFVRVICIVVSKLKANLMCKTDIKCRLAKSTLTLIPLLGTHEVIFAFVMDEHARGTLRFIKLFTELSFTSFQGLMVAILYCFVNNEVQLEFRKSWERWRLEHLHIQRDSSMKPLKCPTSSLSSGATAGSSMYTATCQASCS
HEK293 tox: cytotoxicity in counter-screen for GLP-1R inverse agonists; Potency, µM (top dose mostly 38.3 µM), usual class: inhibitors; HEK293 cAMP-luciferase reporter cells, luminescence, 24 h; 410,000 tested, 0.13% active;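 note: loss of luciferase light is scored as toxicity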
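Step one: seed cells (200 cells/uL, DMEM with 10% Nu serum, 1% pen-strep). Step two: 12-hour incubation at 37 deg C. Step three: pin 23 nL compound, incubate 24 hr. Step four: add luciferase reagent, read luminescence 12 min later.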
GLP-1R inv ag: inverse agonists of human GLP-1 receptor; AID 624417; HEK293 GLP-1R CRE-luciferase, luminescence, 24 h; GLP-1R form is constitutively active; 410,000 tested, 1.6% active; Potency, µM (top dose mostly 38.3 µM), most hits filed as inhibitors; note: nearly all actives have a fitted effect of over 55% in size
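Stable HEK293 clone (constitutively active GLP-1R + cAMP-response luciferase); 200 cells/uL plated, 12 h pre-culture, compound 24 hr, 37 deg C/5% CO2; detection reagent 12 min RT; luminescence.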
Large screens that a line does not name were inactive. Calls come from the whole dose curve; as a rule, active = well fitted curve in the direction sought with a large enough effect; inconclusive = small, poorly fitted or top-dose-only effect, or another doubt; inactive = no such curve, though single readings can be large; an effect the other way counts as inactive or inconclusive.

COc1ccc(-n2nc(C(=O)Nc3ccc(C)cn3)c3c4ccccc4n(C)c3c2=O)cc1	none (no result: GLP-1R agonist)
C=CCn1nc([N+](=O)[O-])nc1Sc1cccc2cccnc12	HEK293 tox 2.8µM, GLP-1R inv ag inconclusive
CN(C)C(=O)CN1C(=O)NC2(CCCc3ccccc32)C1=O (centres undefined)	PTHR1 ag inconclusive
O=C(CSc1nnc(Cc2cccs2)n1C1CCCCC1)N1CCCc2ccccc21	HEK293 tox inconclusive, GLP-1R inv ag 3.5µM
COc1ccccc1CNC(=O)C1CCN(S(=O)(=O)c2c(C)noc2/C=C/c2c(C)cc(C)cc2C)CC1	none (no result: GLP-1R agonist)
CC(C)CCn1nnnc1CN1CCN(C(c2ccccc2)c2ccccc2)CC1	GLP-1R inv ag 13µM
CCOc1cccc(CC(=O)N2CCc3c([nH]c4ccccc34)C2c2ccccc2)c1OCC (centres undefined)	GLP-1R inv ag inconclusive (no result: GLP-1R agonist)
COCCn1c(C)cc(C(=O)COC(=O)c2cc3c(s2)CCC3)c1C	GLP-1R inv ag inconclusive
CCN(CC)CCNC(=O)c1ccc(NC(=O)c2ccc(S(=O)(=O)N3CCCCCC3)cc2)cc1	HEK293 tox inconclusive, GLP-1R inv ag inconclusive
O=C1[C@H]2[C@@H](c3ccc(F)cc3)N3C(=O)N(c4cccc(Br)c4)C(=O)[C@@]3(Cc3ccccc3)[C@H]2C(=O)N1C1CCCCC1	GLP-1R inv ag 2.82µM
CC1(C)O[C@@H]2C[C@H]3[C@@H]4CCC5=CC(=O)C=C[C@]5(C)[C@H]4C(O)C[C@]3(C)[C@]2(C(=O)CO)O1 (some centres undefined)	none (no result: PTHR1 ag, HEK293 tox, GLP-1R inv ag)
CCOC(=O)c1sc(NC(=O)Cn2nnc3sc4c(c3c2=O)CCCC4)nc1C	none
COc1cccc(NC(=O)c2oc3ccc(S(=O)(=O)N4CCC5(CC4)OCCO5)cc3c2C)c1	GLP-1R inv ag inconclusive (no result: GLP-1R agonist)
COC(=O)c1cc(NC(=O)Nc2ccccc2)ccc1Cl	GLP-1R inv ag 10µM
CC(=O)Nc1ccc(CNc2nc(NC(C)C)nc3cc(-c4ccccc4)sc23)cc1	HEK293 tox inconclusive, GLP-1R inv ag 11µM
CCCCCn1c(=O)[nH]c2cc(C(=O)NCCN3C(C)CCCC3C)ccc2c1=O (centres undefined)	GLP-1R inv ag 1.8µM
CO/N=C(\C(=O)N[C@@H]1C(=O)N2C(C(=O)[O-])=C(C[n+]3cccc4c3CCCC4)CS[C@H]12)c1csc(N)n1	none (no result: PTHR1 ag, HEK293 tox, GLP-1R inv ag)
O=C(C(Cc1ccccc1)N1C(=O)c2ccccc2C1=O)N1c2ccccc2CCc2ccccc21 (centres undefined)	GLP-1R inv ag 13µM
Cc1ccc(NC(=S)NCc2ccccc2)cc1S(=O)(=O)N1CCCCC1	GLP-1R inv ag 11.2µM
COc1cccc2c1C1COC3C4CC(C(=O)O)C(C(C2)N13)N4C (centres undefined)	HEK293 tox inconclusive, GLP-1R inv ag 4µM
Cc1ccccc1C(=O)N1CC/C(=N/OS(=O)(=O)O)c2ccc(Cl)cc21	none (no result: PTHR1 ag, HEK293 tox, GLP-1R inv ag)
CCCCCOC(=O)CC(C(=O)OCCCCC)N1CCCCC1 (centres undefined)	GLP-1R inv ag 13µM
CCN(CC)C(=O)CSc1nc2ccccc2c(=O)n1CC1CCCCC1	GLP-1R inv ag 5.6µM
CCCCn1c(N)c(N(CCOC)C(=O)CN(C)CC(=O)Nc2ccc(Cl)c(Cl)c2)c(=O)[nH]c1=O	PTHR1 ag 50µM, GLP-1R inv ag inconclusive
COc1ccc2oc(-c3ccc(C)c(NC(=O)c4ccc5c(c4)OCCO5)c3)nc2c1	none
COC(=O)c1ccc(OCC2c3cc(OC)c(OC)cc3CCN2C(=O)c2cccc(C)c2)cc1 (centres undefined)	GLP-1R inv ag inconclusive
Cc1nn(Cc2ccc(Cl)c(Cl)c2)c(C)c1NC(=O)c1cc(CC(C)C)on1	GLP-1R inv ag 3.2µM
CCOc1ccc2nc(NC(=S)N(C)C)sc2c1	HEK293 tox inconclusive, GLP-1R inv ag inconclusive
CCCCCCC(C)OC(=O)Nc1cccc2ccccc12 (centres undefined)	GLP-1R inv ag 8.9µM
O=C1CCSC2(C(=O)N(Cc3ccccc3)c3ccccc32)N1c1ccccc1 (centres undefined)	GLP-1R inv ag 11µM (no result: GLP-1R agonist)
Cc1ccc(CNC(=O)c2nc(S(=O)(=O)Cc3ccc(C)cc3)ncc2Cl)cc1	none (no result: GLP-1R agonist)
COc1ccc2[nH]c3c(c2c1)CCN1C(=O)C(CC(=O)NCC24CC5CC(CC(C5)C2)C4)C[C@H](C(=O)N(C(C)C)C(C)C)[C@@]31C (some centres undefined)	GLP-1R inv ag 10µM
Cc1ccc(NC(=S)N2CCC(c3ccc(C)cc3)C2)cc1 (centres undefined)	GLP-1R inv ag inconclusive
CCOc1ccc(/C=C/c2nc3ccccc3n2S(=O)(=O)c2cccc(Cl)c2)cc1	GLP-1R inv ag inconclusive (no result: GLP-1R agonist)
CCCCn1c(N)c(N(CCOC)C(=O)COC(=O)COc2cc(C)c(Cl)cc2C(C)C)c(=O)[nH]c1=O	GLP-1R inv ag 10µM
Cc1ccc(-c2cc(C(F)F)n3ncc(C(=O)N4CCN(c5ccccn5)CC4)c3n2)cc1	GLP-1R inv ag 6.3µM
O=C(CSCc1ccc(F)cc1)N1CCc2c([nH]c3ccccc23)C1c1ccc(Cl)cc1 (centres undefined)	GLP-1R inv ag inconclusive (no result: GLP-1R agonist)
CN(C)CCOc1ccccc1Cc1ccccc1 (tested in a mixture with another compound)	none (no result: PTHR1 ag, HEK293 tox, GLP-1R inv ag)
CCn1nc(C)c2c(-c3ccccc3)cc(=O)n(C(C)C(=O)NCCC(C)C)c21 (centres undefined)	GLP-1R inv ag inconclusive (no result: GLP-1R agonist)
Cc1cc(C)c2sc(N(CCCN(C)C)C(=O)c3ccc(S(=O)(=O)N(C)Cc4ccccc4)cc3)nc2c1	HEK293 tox inconclusive, GLP-1R inv ag 11µM
Cc1ccc(C)c(Cn2c(=O)n(CCCC(=O)NCc3ccc4c(c3)OCO4)c(=O)c3sccc32)c1	GLP-1R inv ag inconclusive (no result: GLP-1R agonist)
COc1ccc(Cl)cc1NC(=O)Cn1nc(C(F)(F)F)c2c1CCC2	GLP-1R inv ag inconclusive
CC(C)c1ccc(Nc2nc(NCc3ccco3)nc(N3CCOCC3)n2)cc1	GLP-1R inv ag 2.2µM
COc1cc(CNCCN2CCOCC2)ccc1OCc1cccc(Cl)c1	GLP-1R inv ag inconclusive
CCCCC(CC)C(=O)Oc1ccc(O)c(C(C)(C)C)c1 (centres undefined)	HEK293 tox inconclusive, GLP-1R inv ag 5.62µM
Cc1cccc2nc(-c3ccco3)c(Nc3ccc4c(c3)OCO4)n12	GLP-1R inv ag 8.9µM
O=C(Nc1cccc(C(F)(F)F)c1)c1ccc2snnc2c1	none
CCOc1ccc(CCNC(=O)c2nn(C)c3c2CSc2ccc(C)cc2-3)cc1OCC	GLP-1R inv ag 10µM (no result: GLP-1R agonist)
Cc1ccc2onc(CC(=O)N3CCN(c4cc(Cl)ccc4C)CC3)c2c1	GLP-1R inv ag inconclusive (no result: GLP-1R agonist)
CC1Cc2cc(/C=C3/SC(=S)NC3=O)ccc2O1 (centres undefined)	HEK293 tox 10µM, GLP-1R inv ag inconclusive
CC(=O)c1ccc(NC(=O)C2CCN(S(=O)(=O)c3ccc4c(c3)CCCN4C(=O)C3CCC3)CC2)cc1	none (no result: GLP-1R agonist)
CN1CCN(c2cc(N3CCN(C(=O)c4ccco4)CC3)c3c4c(onc24)-c2ccccc2C3=O)CC1	HEK293 tox inconclusive, GLP-1R inv ag inconclusive
O=C(Cn1c(=O)nc(-c2ccccc2)c2ccccc21)NCc1ccccc1Cl	none (no result: GLP-1R agonist)
COCCn1c(C)cc(C(=O)CSc2cc(C)c3ccccc3n2)c1C	GLP-1R inv ag 13µM
